Hsp70 activator – switches on Hsp70 transcription | HeLa Hsp70 promoter luciferase reporter, luminescence; scaled: vehicle 0, proteasome-inhibitor control 100% | activation, % at 10 µM | 200,000 tested, 0.04% active;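 active means activation above the mean across all tested compounds plus 3 SD, cutoff set per campaign, cut at about 5.5% in these data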
SMARCA2 act – increases SMARCA2 function in MMTV reporter cells; MG213 cells, MMTV-luciferase reporter, dexamethasone, overnight; activation, % at 9.1 µM; 370,000 tested, 1% active; in the data active means activation above about 7.8%
GAA850 FXN act – frataxin GAA850 promoter activation | HEK293 lucGAA850 FXN promoter luciferase reporter, 24 h; percent of 10 µM SAHA response | activation, % at 6 µM | 360,000 tested, 0.56% active | AID 540364;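 active means activation above the average of all compounds screened plus 3 SD, cutoff fixed separately per campaign, cut at about 7.5% in these data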
GalR3 antagonist – blocks the human galanin receptor 3 | HEK293 GalR3-CNG cAMP membrane potential fluorescence; galR3 body fused to GalR1 C-terminus | inhibition, % at 3 µM | 360,000 tested, 0.44% active | AID 651719;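 active means inhibition above the screen-wide average plus 3 SD, cut at about 13% in these data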;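 further: forskolin and galanin both at EC90 stimulate the cells; cAMP rise reported by CNG channel membrane potential dye signal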
Target sequence (O60755 1-299 limits assumed): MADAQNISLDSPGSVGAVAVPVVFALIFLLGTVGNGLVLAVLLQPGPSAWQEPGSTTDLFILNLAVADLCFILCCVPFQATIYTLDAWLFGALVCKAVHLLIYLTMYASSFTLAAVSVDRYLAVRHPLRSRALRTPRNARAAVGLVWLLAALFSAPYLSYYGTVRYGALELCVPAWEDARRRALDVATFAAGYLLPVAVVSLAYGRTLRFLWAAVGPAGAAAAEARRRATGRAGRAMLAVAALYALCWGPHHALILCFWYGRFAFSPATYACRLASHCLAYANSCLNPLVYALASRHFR
HIF act – HIF pathway transcriptional activation | U2OS HRE-luciferase reporter, luminescence; normalized: DMSO 0%, desferrioxamine 100% | activation, % at 7.5 µM (by protocol) | 300,000 tested, 0.32% active;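 active means mean activation of at least 10% of the iron chelator positive control signal, with at least half of replicates also reaching 10%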
GAA30 counter – activates GAA30 frataxin promoter, counter-screen for GAA850 activators; shares compounds with GAA850 FXN act; HEK293 lucGAA30 FXN promoter luciferase, 24 h; DMSO = 0%, 5 µM ipriflavone = 100%; activation, % at 6 µM; 1,900 tested, 66% active; AID 588350;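 active means mean activation above the mean of solvent-only control wells plus 3 SD, cut at about 22% in these data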;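 further: counterscreen of GAA850 promoter hits where activity marks nonselective or luminescence artifacts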
FXN GAA850 conf – confirmation of GAA850 frataxin (FXN) promoter activators. AID 588351. shares compounds with GAA850 FXN act. HEK293 lucGAA850 FXN promoter luciferase reporter, 24 h; 100% = activation by SAHA. activation, % at 6 µM. 1,900 tested, 86% active;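 active means mean activation above a set limit taken from the primary screen, cut at about 8% in these data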
GalR3 conf – confirmation of human galanin receptor 3 antagonists. shares compounds with GalR3 antagonist. HEK293 GalR3 CNG cAMP biosensor, membrane potential fluorescence; galR3 fused to GalR1 carboxy tail; challenged with forskolin and galanin at EC90. inhibition, % at 3 µM. 1,600 tested, 59% active. AID 652245;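 active means inhibition above the primary screen's cutoff, the mean inhibition of all screened compounds plus 3 SD, cut at about 13% in these data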
CNG parental – parental cell agonism counter-screen for GalR3 antagonists. 1,600 tested, 10% active. activation, % at 3 µM. HEK293-CNG parental cells, cAMP membrane potential fluorescence; normalised: DMSO wells 0%, forskolin wells 100%. AID 652268. shares compounds with GalR3 antagonist; in the data active means activation above about 1.3%
SMARCA2 act conf – confirmation of SMARCA2 (BRM) function activators; shares compounds with SMARCA2 act; MG213 cells, MMTV-luciferase with dexamethasone, luminescence, overnight; MG213 cells expressing E1A, Rb sequestered; DMSO wells 0%, reference activator 100%; activation, % at 9.1 µM; 3,500 tested, 30% active;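 active means activation above its plate's cutoff, the mean activation of tested wells plus 3 SD, cut at about 7.9% in these data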
GAL4-VP16 Luc – GAL4-VP16 reporter activation counter-screen. shares compounds with SMARCA2 act. HEK293 GAL4-VP16 pG5luc reporter, luciferase luminescence; scaled: DMSO wells 0%, SAHA wells 100%. activation, % at 9.1 µM. 3,500 tested, 41% active. AID 686939;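 active means activation above the solvent-only control well mean plus 3 SD, averaged across control plates, cut at about 5.2% in these data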
A number is an active result; n = inactive; x = no result given. Compounds with a hit are over-represented: about 2.2% of the library has one in this group of screens.

SMILES	Hsp70 activator	SMARCA2 act	GAA850 FXN act	GalR3 antagonist	HIF act	GAA30 counter	FXN GAA850 conf	others
C[C@]12CC[C@H]3C(CCC4(O)CC(O)CC[C@]34C=O)C1=CC[C@H]2c1ccc(=O)oc1 (some centres not stated)	x	n	n	17	n	x	x	GalR3 conf=42;CNG parental=2.7
c1cncc(C2Nc3cccc4cccc(c34)N2)c1	x	n	12	n	n	26	n
CC(C)OC(=O)C1C(c2ccc(I)cc2)CC2CCC1N2C (configuration not stated)	x	n	x	n	x	x	x
CC(C)CCP(=O)(O)O	x	n	x	x	x	x	x
CN1CCN(c2cccc3c2C(=O)c2ccccc2C3=O)CC1	n	n	n	n	n	x	x
Cc1ccc(N2C(=O)NC(=O)/C(=C\C=C\c3ccco3)C2=O)cc1	x	n	8.0	n	n	n	20
N#Cc1cn(C2OC(CO)C(O)C2O)c2ncnc(N)c12 (configuration not stated)	x	8.5	14	68	x	48	n	GalR3 conf=76;CNG parental=n;SMARCA2 act conf=17;GAL4-VP16 Luc=n
C=C1C(C)C2C(Cc3ccccc3)NC(=O)C23C(OC(C)=O)C=CC(C)(O)CC(C)CC=CC3C1O (configuration not stated)	x	14	7.6	n	x	n	23	SMARCA2 act conf=14;GAL4-VP16 Luc=n
O=C(NCCO)c1nsnc1NCCCl	n	n	n	x	n	x	x	GalR3 conf=28;CNG parental=n
C/C(=N\N1CCCCC1c1cccnc1)c1c(O)n(C2CCCCC2)c(=S)[nH]c1=O (configuration not stated)	n	n	8.2	n	n	n	17
COC1/C=C/C=C(\C)Cc2cc(O)c(Cl)c(c2)N(C)C(=O)CC(OC(=O)C(C)C)C2(C)OC2C(C)C2CC1(O)NC(=O)O2 (configuration not stated)	x	n	19	n	x	n	21
CC(C)(C)c1ccc(CSc2cnn(C(C)(C)C)c(=O)c2Cl)cc1	x	n	n	95	n	x	x	GalR3 conf=104;CNG parental=n
CC(C)C[C@H]1N=C(c2ccccc2)c2ccccc2N(CC(=O)NC(C)(C)C)C1=O	x	n	x	x	x	x	x
COc1ccc([C@@H]2C[C@H]3[C@@H](CN2)CON3C)cc1	x	n	x	x	x	x	x
O=C(CN1C(=O)[C@@H](Cc2ccc(O)cc2)N=C(c2ccccc2)c2ccccc21)NC1CCCCC1	x	n	x	x	x	x	x
CC(C)(O)C(=O)Nc1ccc([N+](=O)[O-])c(C(F)(F)F)c1	x	n	12	n	x	n	n
CCOC(=O)CC[C@@H]1CC[C@]2(CCCN(Cc3cccnc3)C2)O1	x	n	x	x	x	x	x
Cc1ccc(N2C(=O)NC(=O)/C(=C\C=C\c3ccco3)C2=O)cc1C	n	n	8.4	n	n	n	n
CN1CCN(c2ccc3c(c2)S(=O)(=O)c2ccccc2C3=O)CC1	x	8.6	8.8	n	n	97	35	SMARCA2 act conf=8.2;GAL4-VP16 Luc=8.8
c1cncc(C2CCCCN2)c1 (configuration not stated)	x	n	n	n	n	x	x
CCCCn1c(O)c(/C(CC)=N/N2CCCCC2c2cccnc2)c(=O)[nH]c1=S (configuration not stated)	n	n	n	n	n	x	x
COc1cc2c(cc1OC)CN(c1ccc([N+](=O)[O-])c(C(F)(F)F)c1)CC2	n	n	n	n	n	x	x
